The nature of test [1]: NCI Yeast Anticancer Drug Screen. Data for the rad50 strain (AID 155).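 Further: 0% = growth of vehicle-only cultures of the same strain.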 As to conditions: S. cerevisiae rad50 strain growth inhibition, stronger effect = higher value. An outline of the steps: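 Yeast carrying a defined DNA repair defect were exposed to test compounds, and growth was compared with vehicle-treated controls to give percent inhibition.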
Test [2] in a line: NCI Yeast Anticancer Drug Screen. Data for the mec2-1 strain (AID 157). As to conditions: S. cerevisiae mec2-1 strain, stronger effect = higher value. The gist of the method:
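Growth inhibition is read against vehicle-treated controls after compound exposure of the mec2-1 yeast strain, which is defective in DNA damage repair or cell cycle control.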

Test [3] can be described thus: NCI Yeast Anticancer Drug Screen. Data for the sgs1 mgt1 strain (AID 161).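 Further: 0% = growth of cultures given vehicle only.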 The note with it: S. cerevisiae sgs1 mgt1 strain, stronger effect = higher value. The gist of the method:
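Yeast cells carrying a defined DNA-repair defect were exposed to test compounds. Growth inhibition was measured relative to vehicle-treated controls.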

The nature of test [4]: NCI Yeast Anticancer Drug Screen. Data for the cln2 rad14 strain (AID 165).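 Further: 0% = growth equal to vehicle treated cultures.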 The note with it: S. cerevisiae cln2 rad14 strain, stronger effect = higher value. An outline of the steps: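 Growth inhibition, relative to vehicle-treated controls, is the read-out. The test organism is a yeast strain with defined genetic alterations, cln2 rad14.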
The nature of test [5]: NCI Yeast Anticancer Drug Screen. Data for the bub3 strain (AID 167). As to conditions: S. cerevisiae bub3 mutant strain, stronger effect = higher value. An outline of the steps: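 Compounds were applied to a genetically altered yeast strain carrying a cell-cycle control defect. Growth inhibition was scored against vehicle-treated controls.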
Test [6] can be described thus: NCI Yeast Anticancer Drug Screen. Data for the mlh1 rad18 strain (AID 175). The note with it: S. cerevisiae mlh1 rad18 strain growth inhibition, stronger effect = higher value. The gist of the method:
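Cells of a genetically altered yeast strain, deficient in DNA damage repair, were treated with compound. Their growth was then compared with that of vehicle-treated cultures to give inhibition.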

Setting [7] is: at 5.0 µM (retest, dose inferred, filed as 0.5).
[8] abbreviates: at 50.0 µM (retest, dose inferred, filed as 5.0).

This is an account of results in PubChem BioAssay (NCI).

Compounds without any hit were thinned out: in the full panel of roughly 79,000, 15% have a hit. A number with no mark means an inactive call. Calls of active or inactive are those of the source. No stated cut-off is given here; in the data, active means growth inhibition above about 70%; inactive means the rest.

In the case of `S=C=Nc1ccc(N2CCOCC2)cc1`, the growth inhibition in test [1] (setting [7]) is 96% (active); in test [1] (setting [8]) it was 99% (active); in test [1] (at 50.0 µM), 99.3% (active); in test [2] (setting [7]), 31%; in test [2] (setting [8]), 100% (active); in test [2] (at 50.0 µM) it was 99.7% (active). For the same molecule, the growth inhibition in test [3] (setting [7]) is 41%; in test [3] (setting [8]), 99% (active); in test [3] (at 50.0 µM), 99.7% (active); in test [4] (setting [7]), 10%; in test [4] (setting [8]), 99% (active); in test [4] (at 50.0 µM), 96.3% (active). Moreover, the growth inhibition in test [5] (setting [7]) is 26%; in test [5] (setting [8]), 98% (active); in test [5] (at 50.0 µM) it was 99.2% (active); in test [6] (setting [7]) it was 33%; in test [6] (setting [8]), 99% (active); in test [6] (at 50.0 µM), 99.2% (active).
Regarding `COc1ccc2c(c1)C(N)=C(c1ccccc1)C2=O`, the growth inhibition in test [1] (setting [7]) was 14%; in test [1] (setting [8]) it was 15%; in test [1] (at 50.0 µM), 70.2% (active); in test [2] (setting [7]) it was 16%; in test [2] (setting [8]) it was 8%; in test [2] (at 50.0 µM), 28.2%. The growth inhibition in test [3] (setting [7]) was 16%; in test [3] (setting [8]) it was 28%; in test [3] (at 50.0 µM), 63.1%; in test [4] (setting [7]), 17%; in test [4] (setting [8]), 10%; in test [4] (at 50.0 µM), 0.55%. The growth inhibition was 24% in test [5] (setting [7]); 19% in test [5] (setting [8]); 59.2% in test [5] (at 50.0 µM); 21% in test [6] (setting [7]); 9% in test [6] (setting [8]); -31.8% in test [6] (at 50.0 µM).
Take `OC(c1cc2ccc(C(F)(F)F)cc2c2cc(C(F)(F)F)ccc12)C1CCCCN1` (configuration not stated): the growth inhibition is 85% (active) in test [1] (setting [7]); 98% (active) in test [1] (setting [8]); 89.6% (active) in test [1] (at 50.0 µM); 77% (active) in test [2] (setting [7]); 98% (active) in test [2] (setting [8]); 92% (active) in test [2] (at 50.0 µM). Moreover, the growth inhibition in test [3] (setting [7]) is 96% (active); in test [3] (setting [8]) it was 98% (active); in test [3] (at 50.0 µM) it was 88.9% (active); in test [4] (setting [7]), 44%; in test [4] (setting [8]), 97% (active); in test [4] (at 50.0 µM) it was 88.2% (active). For the same molecule, the growth inhibition is 91% (active) in test [5] (setting [7]); 99% (active) in test [5] (setting [8]); 85.5% (active) in test [5] (at 50.0 µM); 97% (active) in test [6] (setting [7]); 97% (active) in test [6] (setting [8]); 85.7% (active) in test [6] (at 50.0 µM).
With `CN=C(N)N/N=C(\c1ccccc1)c1ccc(Br)cc1`, the growth inhibition in test [1] (setting [7]) was 11%; in test [1] (setting [8]), 51%; in test [1] (at 50.0 µM) it was 46.4%; in test [2] (setting [7]), 8%; in test [2] (setting [8]) it was 39%; in test [2] (at 50.0 µM) it was 71% (active). For the same molecule, the growth inhibition in test [3] (setting [7]) is 13%; in test [3] (setting [8]) it was 43%; in test [3] (at 50.0 µM) it was 16.9%; in test [4] (setting [7]), 18%; in test [4] (setting [8]) it was 33%; in test [4] (at 50.0 µM), 12.3%. In addition, the growth inhibition in test [5] (setting [7]) was 5%; in test [5] (setting [8]) it was 63%; in test [5] (at 50.0 µM), 1.9%; in test [6] (setting [7]) it was 10%; in test [6] (setting [8]), 64%; in test [6] (at 50.0 µM), -2.1%.
With `Cc1cc(O)c2c(c1)C(=O)C(c1c(C)cc3c(c1O)C(=O)C1OC1C3=O)=CC2=O` (configuration not stated), the growth inhibition in test [1] (setting [7]) was 98% (active); in test [1] (setting [8]), 96% (active); in test [1] (at 50.0 µM) it was 76.8% (active); in test [2] (setting [7]) it was 99% (active); in test [2] (setting [8]) it was 96% (active); in test [2] (at 50.0 µM), 76.2% (active). Moreover, the growth inhibition in test [3] (setting [7]) was 99% (active); in test [3] (setting [8]) it was 95% (active); in test [3] (at 50.0 µM) it was 89.7% (active); in test [4] (setting [7]), 98% (active); in test [4] (setting [8]), 95% (active); in test [4] (at 50.0 µM), 79.3% (active). Besides, the growth inhibition in test [5] (setting [7]) is 99% (active); in test [5] (setting [8]), 95% (active); in test [5] (at 50.0 µM) it was 79.2% (active); in test [6] (setting [7]), 98% (active); in test [6] (setting [8]), 97% (active); in test [6] (at 50.0 µM), 87.8% (active).
Consider `NNc1cccc([N+](=O)[O-])c1`, for which the growth inhibition is 12% in test [1] (setting [7]); 68% in test [1] (setting [8]); 76.8% (active) in test [1] (at 50.0 µM); 0% in test [2] (setting [7]); 71% (active) in test [2] (setting [8]); 84.2% (active) in test [2] (at 50.0 µM). The growth inhibition is 10% in test [3] (setting [7]); 50% in test [3] (setting [8]); 57.2% in test [3] (at 50.0 µM); 24% in test [4] (setting [7]); 67% in test [4] (setting [8]); 72.6% (active) in test [4] (at 50.0 µM). In addition, the growth inhibition in test [5] (setting [7]) is -6%; in test [5] (setting [8]), 94% (active); in test [5] (at 50.0 µM), 81.8% (active); in test [6] (setting [7]), 11%; in test [6] (setting [8]) it was 94% (active); in test [6] (at 50.0 µM), 78% (active).
With `Cc1ccc(N2C(=O)C=CC2=O)cc1`, the growth inhibition was 95% (active) in test [1] (setting [7]); 99% (active) in test [1] (setting [8]); 99.3% (active) in test [1] (at 50.0 µM); 99% (active) in test [2] (setting [7]); 99% (active) in test [2] (setting [8]); 99.5% (active) in test [2] (at 50.0 µM). Moreover, the growth inhibition in test [3] (setting [7]) was 89% (active); in test [3] (setting [8]), 99% (active); in test [3] (at 50.0 µM) it was 99.7% (active); in test [4] (setting [7]), 92% (active); in test [4] (setting [8]) it was 100% (active); in test [4] (at 50.0 µM), 99.5% (active). Moreover, the growth inhibition in test [5] (setting [7]) is 99% (active); in test [5] (setting [8]), 99% (active); in test [5] (at 50.0 µM), 98.9% (active); in test [6] (setting [7]) it was 82% (active); in test [6] (setting [8]), 100% (active); in test [6] (at 50.0 µM), 99.2% (active).
As for `Cc1ccccc1N=C(N)Nc1ccccc1C` (tested in a mixture with another compound), the growth inhibition in test [1] (setting [7]) was 0%; in test [1] (setting [8]), 15%; in test [1] (at 50.0 µM) it was 12.9%; in test [2] (setting [7]), -2%; in test [2] (setting [8]), 7%; in test [2] (at 50.0 µM), 27.8%. Moreover, the growth inhibition was -1% in test [3] (setting [7]); 5% in test [3] (setting [8]); 30.6% in test [3] (at 50.0 µM); -2% in test [4] (setting [7]); -16% in test [4] (setting [8]); -62.5% in test [4] (at 50.0 µM). For the same molecule, the growth inhibition was 3% in test [5] (setting [7]); 11% in test [5] (setting [8]); 11.5% in test [5] (at 50.0 µM); -2% in test [6] (setting [7]); 13% in test [6] (setting [8]); 28.6% in test [6] (at 50.0 µM).
Regarding `O=C1CSC(=S)N1Cc1cccnc1`, the growth inhibition is 1% in test [1] (setting [7]); 19% in test [1] (setting [8]); 45.4% in test [1] (at 50.0 µM); 4% in test [2] (setting [7]); 47% in test [2] (setting [8]); 34% in test [2] (at 50.0 µM). The growth inhibition was 6% in test [3] (setting [7]); 24% in test [3] (setting [8]); 42.9% in test [3] (at 50.0 µM); 32% in test [4] (setting [7]); 33% in test [4] (setting [8]); 1.95% in test [4] (at 50.0 µM). For the same molecule, the growth inhibition in test [5] (setting [7]) is -22%; in test [5] (setting [8]) it was 48%; in test [5] (at 50.0 µM) it was 61.8%; in test [6] (setting [7]) it was -4%; in test [6] (setting [8]), 72% (active); in test [6] (at 50.0 µM), 54.9%.
